From PubChem BioAssay
In the library only some 6.8% were active in any assay of this set; here they are far more common.
T cruzi growth-1: T. cruzi intracellular proliferation inhibitors, primary screen, cell-based, beta-gal Tulahuen parasites, NIH3T3 host, luminescence; T. cruzi beta-gal in NIH3T3, GalScreen luminescence, 90 h; inhibition, % at 8.34 µM; actives 5.9% (n = 77,000);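 active means mean inhibition above about 93%, with at least 55% of replicates each passing it, limit read from the data, passing the limit was not always enough; inconclusive means only one of those two conditions holds; inactive means neither condition holds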
C diff growth: C. difficile growth inhibitors, primary screen, HTS; Clostridium difficile clinical isolate growth, OD600, 24 h; stronger effect = lower value; growth activity, negative = inhibition, % at 16 µg/mL (by protocol); actives 0.25% (n = 86,000);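 active means mean growth activity at or below -80% and every replicate also at or below -80%; inconclusive means mean at or below -80% but some replicate above -80%; inactive means mean growth activity above -80%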;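 further: 0% = DMSO wells and -100% = levofloxacin 16 µg/mL wells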
Pf Dd2 growth: P. falciparum Dd2 growth inhibitors, primary screen, SYBR Green fluorescence, single dose replicates. AID 1159554, 2015. 72 h; stronger effect = lower value. activity change, % at 10 µM. actives 2.3% (n = 94,000); in the data active means activity change below about -80%; inconclusive means no clear call, values can overlap the other calls
T cruzi growth-2: T. cruzi intracellular proliferation inhibitors, confirmation, cell-based, NIH3T3 host, beta-gal parasite, luminescence, cherry-pick | shares compounds with T cruzi growth-1 | T. cruzi beta-gal in NIH3T3, GalScreen luminescence, 90 h | inhibition, % at 8.35 µM | actives 72% (n = 5,600) | AID 651739, 2012;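 active means mean replicate inhibition above about 95% and at least 55% of replicates individually reaching it, limit read from the data; inconclusive means only one of the two criteria is met; inactive means neither criterion is met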
T cruzi growth-3: inhibitors of intracellular T. cruzi replication, confirmation, NIH3T3 host cells, beta-gal parasites, cherry-pick, set 2 | AID 651740, 2012 | actives 21% (n = 5,600) | T. cruzi beta-gal in NIH3T3, GalScreen luminescence, 90 h | inhibition, % at 2.09 µM | shares compounds with T cruzi growth-1;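 active means mean inhibition above about 95%, with at least 55% of replicates also reaching it, limit read from the data; inconclusive means meets just one of the two conditions; inactive means meets neither condition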;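 further: plate controls were neutral control median for no effect and positive control median for full effect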
3T3 cytotox: cytotoxicity in mouse NIH/3T3 fibroblasts, confirmation, cytotoxicity control for T. cruzi proliferation inhibitor project, cell-based, cherry-pick, single point | shares compounds with T cruzi growth-1 | actives 14% (n = 5,600) | cytotoxicity (signal decrease), % at 8.35 µM | NIH/3T3 viability, CellTiter-Glo ATP luminescence, 90 h | AID 651742, 2012;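 active means mean signal decrease across replicates above about 35% based on untreated-well scatter, with enough replicates individually passing, limit read from the data; inconclusive means no rule stated though some were filed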;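 further: 0% = median of neutral control wells and 100% = median of positive control wells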
3T3 cytotox 2: NIH/3T3 fibroblast cytotoxicity, confirmation, cytotoxicity control, cell-based, cherry-pick, single point, set 2. shares compounds with T cruzi growth-1. inhibition, % at 24.9 µM. actives 56% (n = 5,600). NIH/3T3 viability, CellTiter-Glo ATP luminescence, 90 h;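 active means mean loss of cell viability signal at or above a set limit, and enough replicates individually reaching it; inconclusive means meets only the mean limit or only the replicate share; inactive means meets neither condition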;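 further: 0% = median of neutral control wells and 100% = median of positive control wells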
* hit, by the source's call; ? = inconclusive; nt = no result given.

SMILES	T cruzi growth-1	C diff growth	Pf Dd2 growth	T cruzi growth-2	T cruzi growth-3	3T3 cytotox	3T3 cytotox 2
Cc1ccc(S(=O)(=O)N(C)C[C@H]2Oc3ncc(C#CCC(C)C)cc3C(=O)N([C@@H](C)CO)C[C@@H]2C)cc1	124*	-5	-47	110*	74	-5	93*
C[C@H]1CCCCO[C@H](CN(C)C(=O)Nc2ccc(C(F)(F)F)cc2)[C@@H](C)CN([C@@H](C)CO)C(=O)c2cc(NS(C)(=O)=O)ccc2O1	97*	4	-45	113*	35	12	51*
COc1ccc(S(=O)(=O)N2CC[C@H]3[C@@H](CO)N(C)c4ccc(-c5ccccc5F)cc4[C@H]32)cc1	114*	-11	-48	112*	86	17	25
C[C@@H]1CN([C@H](C)CO)C(=O)c2cc(NS(=O)(=O)c3ccc(F)cc3)ccc2O[C@@H](C)CCCCO[C@H]1CN(C)C(=O)C1CCCCC1	?	-7	-61	101*	63	-7	-6
C[C@@H]1CN([C@@H](C)CO)C(=O)c2cccc(NS(=O)(=O)c3cccs3)c2O[C@@H]1CN(C)C(=O)NC1CCCCC1	28	nt	-17	nt	nt	nt	nt
CCC(=O)N[C@@H]1CC[C@@H](CCNC(=O)Nc2ccc(F)cc2)O[C@H]1CO	-24	3	7	nt	nt	nt	nt
Cc1ccc(S(=O)(=O)Nc2ccc3c(c2)C(=O)N([C@H](C)CO)C[C@@H](C)[C@@H](CN(C)S(=O)(=O)c2ccccc2)OCCCC[C@H](C)O3)cc1	94	-6	-71	nt	nt	nt	nt
COc1ccc(NC(=O)Nc2ccc3c(c2)C(=O)N([C@@H](C)CO)C[C@@H](C)[C@@H](CN(C)Cc2ccc(C(F)(F)F)cc2)OCCCC[C@H](C)O3)cc1	75	8	-76	nt	nt	nt	nt
C[C@@H]1CN([C@@H](C)CO)C(=O)c2cc(NC(=O)Nc3ccc(C(F)(F)F)cc3)ccc2O[C@@H](C)CCCCO[C@@H]1CN(C)C(=O)Nc1ccccc1	nt	1	-57	nt	nt	nt	nt
CCCC#Cc1ccc([C@@H]2[C@@H](CO)N(C(=O)C3CCC3)[C@H]2C#N)cc1	92	-3	-35	nt	nt	nt	nt
C[C@@H]1CN([C@H](C)CO)C(=O)c2cc(C#CCC3CCCC3)cnc2O[C@H]1CN(C)C(=O)CC1CC1	?	16	-52	96*	23	19	83*
CO[C@H]1CC[C@H]2CCOc3c(C#N)cccc3C(=O)N(C)[C@H](C)C(=O)N(C)C[C@@H]1O2	4	nt	20	nt	nt	nt	nt
COc1ccccc1NC(=O)N(C)C[C@H]1Oc2cc(Br)ccc2S(=O)(=O)N([C@@H](C)CO)C[C@@H]1C	nt	4	-41	nt	nt	nt	nt
CN1C(=O)CS(=O)(=O)C1c1ccccc1 (stereo unspecified)	nt	-3	nt	nt	nt	nt	nt
CO[C@H]1CN(C)C(=O)c2ccc(NC(C)=O)cc2OC[C@@H](C)N(C(=O)C2CCOCC2)C[C@H]1C	-20	nt	18	nt	nt	nt	nt
C[C@H]1CN([C@@H](C)CO)C(=O)c2ccccc2-c2ccccc2CO[C@H]1CN(C)S(=O)(=O)c1ccc(C(F)(F)F)cc1	108*	3	-81*	105*	55	14	5
CNC[C@@H]1OCCCC[C@@H](C)Oc2ccc(NC(=O)CCC(F)(F)F)cc2C(=O)N([C@@H](C)CO)C[C@H]1C	-21	-2	nt	nt	nt	nt	nt
C[C@H](CO)N1C[C@H](C)[C@H](CN(C)Cc2cccnc2)Oc2cc(-c3cccnc3)ccc2S1(=O)=O	5	16	-4	nt	nt	nt	nt
CNC[C@@H]1OCCCC[C@@H](C)Oc2ccc(NC(=O)Nc3ccc4c(c3)OCO4)cc2C(=O)N([C@H](C)CO)C[C@@H]1C	95*	10	25	18	3	9	18
O=C(Nc1ccc(C(F)(F)F)cc1)Nc1ccc2c(c1)[C@H]1C[C@H](CC(=O)N3CCc4ccccc4C3)O[C@@H](CO)[C@H]1O2	141*	32	-53	96*	87	4	103*
COc1cccc(C#Cc2cnc3c(c2)C(=O)N([C@@H](C)CO)C[C@H](C)[C@@H](CN(C)C)O3)c1	30	11	-47	nt	nt	nt	nt
